The text below walks through data of the supplement of paper PMC8728848.

Common to all, as to assay: glycan array binding signal (z-score within array); higher = stronger binding
Holding throughout (settings): glycan notation: IUPAC condensed, linker removed

For experiment [1], the system named is Gal(b1-3)GlcNAc(b1-2)Man(a1-3)[GlcNAc(b1-4)][Gal(b1-3)GlcNAc(b1-2)Man(a1-6)]Man(b1-4)GlcNAc(b1-4)GlcNAc. The method in brief:
(§1)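 Glycan array data were curated from 3228 arrays in the Consortium for Functional Glycomics database and kept only where the protein sequence was available. Glycan names were converted to IUPAC-condensed notation, and columns mapping to the same glycan were averaged. The binding signal is a within-array Z-score, averaged across arrays of the same protein sequence at different concentrations or buffers and across linkers. Negative Z-scores can be read as non-binding.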

The subject of experiment [2] is Gal(b1-3)GlcNAc(b1-3)Gal(b1-4)GlcNAc(b1-6)[Gal(b1-3)GlcNAc(b1-3)]Gal(b1-4)Glc. In a few lines: as §1
The subject of experiment [3] is Gal(b1-3)GlcNAc(b1-6)Gal(b1-4)GlcNAc. In a few lines: as §1
Experiment [4] relates to Gal(b1-3)GlcNAc(b1-6)GalNAc. In a few lines:
as §1

The test system of the next experiment is Gal(b1-3)GlcNAc(b1-2)Man. In a few lines: as §1
Experiment [5] deals with Gal(b1-3)GlcNAc(b1-3)Gal(b1-4)GlcNAc(b1-2)[Gal(b1-3)GlcNAc(b1-3)Gal(b1-4)GlcNAc(b1-6)]Man(a1-6)[Gal(b1-3)GlcNAc(b1-3)Gal(b1-4)GlcNAc(b1-2)Man(a1-3)]Man(b1-4)GlcNAc(b1-4)[Fuc(a1-6)]GlcNAc. The method in brief: as §1
The subject of experiment [6] is Gal(b1-3)GlcNAc(b1-3)Gal(b1-4)GlcNAc(b1-3)Gal(b1-4)GlcNAc(b1-2)[Gal(b1-3)GlcNAc(b1-3)Gal(b1-4)GlcNAc(b1-3)Gal(b1-4)GlcNAc(b1-6)]Man(a1-6)[Gal(b1-3)GlcNAc(b1-3)Gal(b1-4)GlcNAc(b1-3)Gal(b1-4)GlcNAc(b1-2)Man(a1-3)]Man(b1-4)GlcNAc(b1-4)[Fuc(a1-6)]GlcNAc. The method in brief: as §1
The next experiment deals with Gal(b1-3)GlcNAc6S. In a few lines: as §1
Experiment [7] has as its system Gal(b1-3)GlcNAc(b1-3)Gal(b1-4)Glc. In a few lines: as §1
The test system of experiment [8] is Gal(b1-3)[Fuc(a1-4)]GlcNAc(b1-2)Man(a1-3)[Gal(b1-3)[Fuc(a1-4)]GlcNAc(b1-2)Man(a1-6)]Man(b1-4)GlcNAc(b1-4)GlcNAc. The method in brief: as §1

Many of the other results were omitted from the sample, so the strongest signals are more common in it than they were.

Consider LcI (Legionella pneumophila), for which the “glycan array binding signal (z-score)” value in [1] was 0.389; in experiment [2], -0.388; in [3], -0.157; in experiment [4], 3.69.
In the case of Epa22, the “glycan array binding signal (z-score)” value in the experiment with Gal(b1-3)GlcNAc(b1-2)Man was -0.018.
On to AgI/IIC123-GFP (Streptococcus mutans), for which the “glycan array binding signal (z-score)” value in experiment [5] was 5.61; in [6], -0.036; in experiment [3], 0.823; in the experiment on Gal(b1-3)GlcNAc6S it was -0.244.
As to Wza (Escherichia coli), P0A930, the “glycan array binding signal (z-score)” value in [7] was -0.658.
In the case of BambL (Burhholderia ambifaria), Q0B4G1, the figures for the “glycan array binding signal (z-score)” value in experiment [7] and in [8] were -0.312 and -0.317, respectively.
As to “SpGH101 (Streptococcus pneumoniae), Q8DR60”, in experiment [8], the “glycan array binding signal (z-score)” value was 1.28.
